Where a name gives a salt, the structure may show the parent alone.
Experiments:
Conditions in all cases: incubation time: 27 h, anaerobic, 37 °C;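 for the amine columns active = adjusted P below 0.05 in both replicates with a change the same way and a mean fold change under 0.8 or over 1.25; inactive = the rest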
[1] = test system: Clostridium sporogenes DSM 1664; assay: growth (OD595) fold change vs plate DMSO controls (fold change (ratio)); higher = more growth
How it was run: (§1)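 Absorbance at 595 nm was read after shaking the anaerobic mGAM cultures, which had grown in 96-well plates for 27 h at 37 °C. After blank subtraction and background correction against 20 µM compound solutions in water, a calibration factor of 5 gave OD values. Growth is the fold change against the median of the plate's DMSO controls. Values are the mean of 2 biological replicates, with fold changes above 1.5 set to NA.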

Escherichia coli IAI1 [2] = assay: as above
How it was run: as §1

[3] = test system: Klebsiella aerogenes DSM 30053; assay: as above
How it was run: as §1

[4] = test system: Ruminococcus gnavus DSM 108212; assay: as above
How it was run: as §1

[5] = test system: Klebsiella aerogenes DSM 30053; assay: fold change of Histamine concentration vs plate DMSO controls (fold change (ratio)); higher = more amine produced, active = hit call of the paper (significant change in both replicates, either direction)
How it was run: (§2)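 Amine values are fold changes relative to DMSO-only wells on the same plate. They derive from 27 h, 37 °C anaerobic mGAM cultures of four gut bacterial strains in 80 µL wells, dosed at 20 µM final, or 50 µM final for sweeteners. Extraction of the whole culture, LC–triple-quadrupole MS in dynamic MRM mode, external calibration curves and within-batch drift correction were used, with 2 biological replicates averaged.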

[6] = test system: Clostridium sporogenes DSM 1664; assay: fold change of Tryptamine concentration vs plate DMSO controls (fold change (ratio)); higher = more amine produced, active = hit call of the paper (significant change in both replicates, either direction)
How it was run: as §2

[7] = test system: Ruminococcus gnavus DSM 108212; assay: as above
How it was run: as §2

Escherichia coli IAI1 [8] = assay: fold change of Putrescine concentration vs plate DMSO controls (fold change (ratio)); higher = more amine produced, active = hit call of the paper (significant change in both replicates, either direction)
How it was run: as §2

[9] = test system: Klebsiella aerogenes DSM 30053; assay: as above
How it was run: as §2

Escherichia coli IAI1 [10] = assay: fold change of Cadaverine concentration vs plate DMSO controls (fold change (ratio)); higher = more amine produced, active = hit call of the paper (significant change in both replicates, either direction)
How it was run: as §2

[11] = test system: Klebsiella aerogenes DSM 30053; assay: as above
How it was run: as §2

[12] = test system: Ruminococcus gnavus DSM 108212; assay: fold change of 2-Phenylethylamine concentration vs plate DMSO controls (fold change (ratio)); higher = more amine produced, active = hit call of the paper (significant change in both replicates, either direction)
How it was run: as §2

SMILES | growth [1] | growth (Escherichia coli IAI1 [2]) | growth [3] | growth [4] | fold change of Histamine concentration [5] | fold change of Tryptamine concentration [6] | fold change of Tryptamine concentration [7] | fold change of Putrescine concentration (Escherichia coli IAI1 [8]) | fold change of Putrescine concentration [9] | fold change of Cadaverine concentration (Escherichia coli IAI1 [10]) | fold change of Cadaverine concentration [11] | fold change of 2-Phenylethylamine concentration [12]
O=C(O)COc1nn(Cc2ccccc2)c2ccccc12 [Bendazac] (20 µM) | 1.19 | 1.05 | 1.05 | 1.02 | 0.954 (inactive) | 0.948 (inactive) | 0.986 (inactive) | 0.975 (inactive) | 1 (inactive) | 0.973 (inactive) | 1 (inactive) | 0.993 (inactive)
C=C1C[C@H]2[C@@H]3C=C(C)C4=CC(=O)CC[C@]4(C)[C@H]3CC[C@]2(C)[C@@]1(OC(C)=O)C(C)=O [Melengestrol acetate] (20 µM) | 1.17 | 1.07 | 1.07 | 1.04 | 1.03 (inactive) | 1 (inactive) | 1.03 (inactive) | 1.02 (inactive) | 1 (inactive) | 1.02 (inactive) | 0.995 (inactive) | 1.05 (inactive)
OC[C@H]1O[C@@](CO)(OC[C@@]2(OC[C@@]3(O[C@H]4O[C@H](CO)[C@@H](O)[C@H](O)[C@H]4O)O[C@H](CO)[C@@H](O)[C@@H]3O)O[C@H](CO)[C@@H](O)[C@@H]2O)[C@@H](O)[C@@H]1O [Nystose] (50 µM) | 1.05 | 1.09 | 1.02 | 1.05 | 1.05 (inactive) | 1.01 (inactive) | 1 (inactive) | 0.999 (inactive) | 1.01 (inactive) | 0.958 (inactive) | 0.995 (inactive) | 0.994 (inactive)
Cc1nn(C)c(Oc2ccccc2)c1/C=N/OCc1ccc(C(=O)OC(C)(C)C)cc1 (20 µM) | 1.15 | 1.03 | 1.02 | 0.998 | 0.993 (inactive) | 0.918 (inactive) | 1.04 (inactive) | 1.02 (inactive) | 1.06 (inactive) | 0.987 (inactive) | 1.03 (inactive) | 0.974 (inactive)
C#C[C@]1(O)CC[C@H]2[C@@H]3[C@H](C)CC4=C(CCC(=O)C4)[C@H]3CC[C@@]21C [Tibolone] (20 µM) | 1.01 | 0.989 | 1.04 | 0.931 | 1.03 (inactive) | 1.05 (inactive) | 1.04 (inactive) | 1.03 (inactive) | 1.02 (inactive) | 0.994 (inactive) | 1.01 (inactive) | 1.02 (inactive)
N[C@@H](Cc1cc(I)c(Oc2cc(I)c(O)c(I)c2)c(I)c1)C(=O)O [(L) Thyroxine] (20 µM) | 1.27 | 0.975 | 1.01 | 0.958 | 1.05 (inactive) | 1.27 (inactive) | 0.99 (inactive) | 1.01 (inactive) | 1 (inactive) | 1 (inactive) | 1.01 (inactive) | 1.03 (inactive)
NC(N)=Nc1nc(CSCCN/C=N/S(=O)(=O)c2ccc(Br)cc2)cs1 [Ebrotidine] (20 µM) | 1.02 | 1.02 | 0.989 | 1.02 | 1.03 (inactive) | 0.91 (inactive) | 0.836 (inactive) | 0.974 (inactive) | 0.991 (inactive) | 1.06 (inactive) | 1.01 (inactive) | 0.887 (inactive)
CC(=O)O[C@]1(C(C)=O)CC[C@H]2[C@@H]3C=C(Cl)C4=CC(=O)[C@@H]5C[C@@H]5[C@]4(C)[C@H]3CC[C@@]21C [Cyproterone acetate] (20 µM) | 1.17 | 0.908 | 0.894 | 0.639 | 0.982 (inactive) | 0.986 (inactive) | 0.938 (inactive) | 1.02 (inactive) | 1 (inactive) | 0.999 (inactive) | 0.996 (inactive) | 0.927 (inactive)
CN(CCCN1c2ccccc2CCc2ccccc21)CC(=O)c1ccc(Cl)cc1 [Lofepramine] (20 µM) | 1.02 | 0.937 | 1.02 | 1.2 | 0.986 (inactive) | 1.04 (inactive) | 0.891 (inactive) | 1.01 (inactive) | 1.03 (inactive) | 0.989 (inactive) | 0.999 (inactive) | 0.851 (inactive)
Cn1c(=O)c2c(ncn2CC(=O)O)n(C)c1=O [Acefylline] (20 µM) | 0.895 | 0.94 | 1.02 | 1.06 | 0.964 (inactive) | 0.971 (inactive) | 0.936 (inactive) | 0.93 (inactive) | 0.995 (inactive) | 1.01 (inactive) | 0.999 (inactive) | 0.886 (inactive)
COc1cc(N)c(Cl)cc1C(=O)NC1CCN(Cc2ccccc2)CC1 [Clebopride maleate] (20 µM) | 1.05 | 0.95 | 0.981 | 0.875 | 1 (inactive) | 1.01 (inactive) | 0.985 (inactive) | 0.926 (inactive) | 0.976 (inactive) | 0.984 (inactive) | 0.999 (inactive) | 0.985 (inactive)
COc1ccc(-c2cc(=S)ss2)cc1 [Anethole-trithione] (20 µM) | 0.802 | 1.01 | 0.968 | 1.04 | 1.04 (inactive) | 1.18 (inactive) | 1.07 (inactive) | 1.01 (inactive) | 0.972 (inactive) | 1.01 (inactive) | 0.986 (inactive) | 1.07 (inactive)
Cc1cccc(N(C)C(=S)Oc2ccc3ccccc3c2)c1 [Tolnaftate] (20 µM) | 1.02 | 0.997 | 0.984 | 0.839 | 0.984 (inactive) | 1.04 (inactive) | 1.06 (inactive) | 1.04 (inactive) | 1.01 (inactive) | 1 (inactive) | 1 (inactive) | 1.04 (inactive)
C#C[C@]1(O)CC[C@H]2[C@@H]3CCC4=Cc5oncc5C[C@]4(C)[C@H]3CC[C@@]21C [Danazol] (20 µM) | 0.903 | 0.883 | 0.858 | 0.744 | 1.07 (inactive) | 0.887 (inactive) | 1.03 (inactive) | 1.01 (inactive) | 1.02 (inactive) | 0.994 (inactive) | 0.993 (inactive) | 0.997 (inactive)
CC(=O)OCC(=O)NCCCOc1cccc(CN2CCCCC2)c1 [Roxatidine acetate hydrochloride] (20 µM) | 1.02 | 1.06 | 1.01 | 0.677 | 0.958 (inactive) | 0.989 (inactive) | 0.972 (inactive) | 1.27 (inactive) | 1.01 (inactive) | 1.18 (inactive) | 1.01 (inactive) | 0.905 (inactive)
COC(=O)Nc1nc2cc(C(=O)c3cccs3)ccc2[nH]1 [Nocodazole] (20 µM) | 0.969 | 1.01 | 1.02 | 1.05 | 0.98 (inactive) | 0.968 (inactive) | 0.999 (inactive) | 0.977 (inactive) | 1 (inactive) | 0.996 (inactive) | 1.03 (inactive) | 1.03 (inactive)
Brc1c(NC2=NCCN2)ccc2nccnc12 [Brimonidine L-tartrate] (20 µM) | 0.988 | 1.06 | 0.999 | 1.03 | 0.928 (inactive) | 1.07 (inactive) | 0.885 (inactive) | 0.973 (inactive) | 0.971 (inactive) | 0.919 (inactive) | 1.06 (inactive) | 1.05 (inactive)
CCN(CC)CCOC(=O)C1(c2ccc([N+](=O)[O-])cc2)CCCC1 [Nitrocaramiphen hydrochloride] (20 µM) | 0.793 | 1.07 | 0.995 | 1.02 | 1.03 (inactive) | 0.949 (inactive) | 1.04 (inactive) | 1.03 (inactive) | 0.982 (inactive) | 1.03 (inactive) | 0.98 (inactive) | 0.995 (inactive)
CC(CCc1ccc(O)cc1)NCCc1ccc(O)c(O)c1 (centres undefined) [Dobutamine hydrochloride] (20 µM) | 1.01 | 0.997 | 0.99 | 0.938 | 1.12 (inactive) | 1 (inactive) | 1.02 (inactive) | 0.998 (inactive) | 1.01 (inactive) | 0.971 (inactive) | 0.973 (inactive) | 1.04 (inactive)
CCCCN(CCCC)CCC(O)c1cc2c(Cl)cc(Cl)cc2c2cc(C(F)(F)F)ccc12 (centres undefined) [Halofantrine hydrochloride] (20 µM) | 1.1 | 1.23 | 1.03 | 1.16 | 0.895 (inactive) | 1.01 (inactive) | 0.756 (active) | 1.17 (inactive) | 0.964 (inactive) | 0.955 (inactive) | 1.01 (inactive) | 0.92 (inactive)
Cc1nc(=O)c2cc(CN(C)c3ccc(C(=O)N[C@@H](CCC(=O)O)C(=O)O)s3)ccc2[nH]1 [Raltitrexed] (20 µM) | 1.11 | 1 | 1.02 | 1.21 | 1 (inactive) | 1.17 (inactive) | 1.06 (inactive) | 0.924 (inactive) | 0.968 (inactive) | 0.943 (inactive) | 1.05 (inactive) | 1.06 (inactive)
CN1CCC(=C2c3ccccc3CCc3sccc32)CC1 [Pizotifen malate] (20 µM) | 1.3 | 1.03 | 0.982 | 0.963 | 1.06 (inactive) | 1.01 (inactive) | 0.924 (inactive) | 1 (inactive) | 1.01 (inactive) | 1.04 (inactive) | 0.994 (inactive) | 0.987 (inactive)

— the supplement of paper PMC12494721
